Screening data deposited in PubChem BioAssay by National Center for Advancing Translational Sciences (NCATS).
A selection: hits, their analogues and other compounds. The true share with any hit is near 11%.
G9a block: inhibitors of human histone lysine methyltransferase G9a; 350,000 tested, 8.8% active; Q96KQ7; AID 504332; Potency, µM (highest dose often 102 µM), for inactives: at the highest dose activity, negative = inhibition, actives largely listed as inhibitors; G9a H3K9 monomethylation, AlphaScreen, 2 h; also: % is scaled to controls: 0 for no effect and ±100 for the full control effect; nearly all actives have a fitted effect of over 75% in size
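Quantitative HTS format: methyltransferase activity on a biotin-tagged H3K9 peptide is measured by AlphaScreen, using a rabbit anti-monomethyl-H3K9 antibody with streptavidin donor and anti-IgG acceptor beads. Final levels are 20 nM enzyme, 500 nM peptide, 20 uM SAM; 2 h RT.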
BAZ2B block: BAZ2B (human) inhibition. AlphaScreen BAZ2B-H3K14Ac peptide displacement. AID 504333. Potency, µM (highest dose often 114 µM), for the others: at the top dose activity change, negative = inhibition, usual class: inhibitors. 360,000 tested, 4.4% active; also: % is scaled to controls: 0 for no effect and ±100 for the full control effect; nearly all actives have a fitted effect of over 60% in size
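AlphaScreen luminescence quantifies BAZ2B engagement of H3K14Ac peptide; the protein and biotinylated peptide are both at 50 nM final, buffer PBS pH 7.4 with 0.01% Tween-20, all steps at room temperature.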
L3MBTL1 block: inhibitors of human L3MBTL1; AlphaScreen L3MBTL1–H3K9me1 peptide binding; 230,000 tested, 0.66% active; Potency, µM (top dose mostly 57.1 µM), without a hit: at the highest dose activity, negative = inhibition, usual class: inhibitors; also: % is scaled to controls: 0 for no effect and ±100 for the full control effect; nearly all actives have a fitted effect of over 60% in size
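First, the protein-peptide complex forms for 30 min at room temperature (L3MBTL1 50 nM, biotinylated H3K9me1 peptide 75 nM). Next, compounds are pin-transferred and incubated 30 min. Finally, AlphaScreen beads are added and read after 30 min.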
JMJD2A Tudor: JMJD2A Tudor domain (human) inhibition; AlphaScreen JMJD2A-Tudor / H3K4me3 peptide binding; Potency, µM (highest dose often 114 µM), for the others: top-dose activity change, negative = inhibition, actives largely listed as inhibitors; 390,000 tested, 4.4% active; AID 504339; also: % is scaled to controls: 0 for no effect and ±100 for the full control effect; nearly all actives have a fitted effect of over 50% in size
HP1b binding inh: inhibitors of HP1-beta chromodomain binding to methylated histone tails | P83916 | AlphaScreen HP1-beta / biotin-H3K9me3 peptide binding | Potency, µM (series often up to 114 µM), for inactives: at the highest dose activity change, negative = inhibition, hits mostly inhibitors | 390,000 tested, 0.56% active | AID 540317; also: nearly all actives have a fitted effect of over 70% in size
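AlphaScreen: HP1-beta (50 nM) preformed 30 min with biotin-H3(1-18)K9me3 peptide (50 nM) in PBS pH 7.4, 0.01% Tween-20. Compound added for 30 min at RT, then streptavidin donor/nickel chelate acceptor beads (10 ug/mL) for 30 min.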
* hit, by the source's call; ? = inconclusive; nt = no result shown; ! = a repeat was not active; [ ] = remark or other dose. Calls follow the shape of the dose curve; as a rule, active = well fitted inhibition curve with a large enough effect; inconclusive = small, poorly fitted or top-dose-only effect; inactive = no such curve, though single readings can be large or run the other way. Potency is read from the fitted curve at half-maximal effect.

SMILES | G9a block | BAZ2B block | L3MBTL1 block | JMJD2A Tudor | HP1b binding inh
Brc1ccc(-c2noc(COc3ccc4ccccc4c3)n2)o1 | 45µM* | ? | nt | 28% | 0%
CCOc1ccccc1NC(=O)NCc1noc2ccc(C)cc12 | 8%[59 µM] | ? | nt | 9% | 39%
Cc1ccc(C(=O)c2cc3c(cc2N)OCCO3)cc1 | 28µM* | 35µM* | ? | 50µM* | -15%
COc1ccc(OC)c(NC(=O)CCCOc2cc(=O)n(C)c3ccccc23)c1 | -2%[59 µM] | ? | nt | -18% | 8%
CCC(CC)N1CCN(S(=O)(=O)c2ccc(OC)cc2)CC1 | 3.5µM* | 50µM* | 3% | 1.6µM* | ?
COc1cc(/C=N/N2C(C)CCCC2C)cc(OC)c1O (stereo not drawn) | ? | 8% | nt | -28% | 3%
Cc1ccc(C)c(N2CCN(C(c3ccncc3)c3nnnn3Cc3ccccc3)CC2)c1 (stereo not drawn) | 3.2µM* | ? | 0% | 79µM* | 4%
O=[N+]([O-])c1cccc(S(=O)(=O)c2ccc(NCCO)c([N+](=O)[O-])c2)c1 | -29% | -28% | -13% | 14µM* | ?
COC(=O)C1=C(C(=O)OC)[C@@H]2N(C)c3ccc(OC)cc3[C@@]23C[C@@H](C(=O)OC)N(C(=O)c2ccc(Br)cc2)C3=N1 | ? | 20µM* | nt | 13µM* | -23%
Cc1ccc(S(=O)(=O)N2CCCC2)cc1C(=O)NCc1ccccc1CN1CCCC1 | 9%[12.7 µM] | 14% | -1% | -17% | 23%
COc1ccc(NC(=O)CSc2ccc(C)cc2)cc1 | -30%[59 µM] | -3% | -14% | -10% | 38%
CC1CCN(S(=O)(=O)c2nnc(NC(=O)c3ccc(C(C)C)cc3)s2)CC1 | 14µM* | ? | nt | ? | -17%
COc1ccc(NS(=O)(=O)c2ccc(NC(=S)NC(=O)c3cccc(F)c3)cc2)nn1 | ? | ? | -3% | -36% | -32%
Cc1ccc(NC(=O)CCCn2c(=O)c3cccn3c3cccnc32)cc1C | 2%[59 µM] | -9% | nt | 0% | 32%
COc1ccc(C2/C(=C(/O)c3ccc(C)cc3)C(=O)C(=O)N2c2ccccn2)cc1 (stereo not drawn) | 45µM* | -13% | nt | -22% | 3%
Cc1ccc(C(=O)N=c2sccn2C)cc1S(=O)(=O)N1CCOCC1 | 40µM* | 0% | 5% | -8% | 37%
Cc1ccc2nc(-c3cccs3)c(Nc3ccc4c(c3)OCCO4)n2c1 | ? | -23% | nt | -21% | 34%
COc1ccc(C(=O)Nc2nnc(S(=O)(=O)N3CCC(C)CC3)s2)cc1OC | 13µM*! | ? | nt | ? | 26%
COc1ccc(CC2=CC(=O)c3ccccc3C2=O)cc1 | nt | 14µM* | ? | 25µM* | 13µM*
COc1ccc(-c2sc3ccccc3c2-c2ccc(O)cc2)cc1 | nt | nt | -1% | -30% | 6%
COc1ccc(C(=O)N2CCC[C@@]3(CCN(Cc4nccs4)C3)C2)cc1 | -7%[12.7 µM] | nt | nt | nt | nt
COc1ccc(NC(=O)CN2CCN(c3ccc(F)cc3)CC2)cc1 | -2% | -14% | nt | 25µM* | -2%
COc1ccccc1C1C=C(c2ccc(Cl)cc2)Nc2nc(N3C(=O)CCC3=O)nn21 (stereo not drawn) | ? | nt | 0% | 45µM* | 17%
OCCn1c(-c2ccc(F)cc2)csc1=Nc1ccccc1 | 20µM* | 25µM* | -24% | ? | ?
CCN(CC)c1ccc(NS(=O)(=O)c2ccc3c(c2)oc(=O)n3C)c(C)c1 | 40µM* | -16% | -29% | ? | ?
SMILES | G9a block | BAZ2B block | L3MBTL1 block | JMJD2A Tudor | HP1b binding inh
O=c1[nH]c(NCCO)nc2c1C1(CCCC1)Cc1ccccc1-2 | 2%[59 µM] | -7% | -6% | -14% | 13%
O=C(CSc1cccc[n+]1[O-])c1ccccc1Br | 0.5µM* | -28% | 0% | -10% | 12%
O=C(Nc1ccc(Cl)cc1)C1C2C=CC3(O2)C1C(=O)N(CCN1CCCCC1)C3C(=O)NC1CCCCC1 (stereo not drawn) | -21% | 0% | nt | -14% | -4%
CCOC(=O)/C(=N/Nc1ccc(C)cc1)S(=O)(=O)c1ccc(Cl)cc1 | 14µM* | -36% | nt | -24% | 29%
O=C1NCCCc2c1oc1ccc(O)cc21 | 25%[2.33 µM] | 13% | 44% | -9% | 5%
COc1ccccc1-c1nnc(C2CCN(S(=O)(=O)c3ccccc3[N+](=O)[O-])CC2)o1 | 40µM* | -17% | nt | -32% | 18%
Cc1cccc(Nc2nc(-c3ccc(F)cc3)cs2)n1 | -45% | -5% | -11% | -18% | 15%
COCCn1c(=O)c(C)nc2cncnc21 | 5%[0.501 µM] | nt | nt | nt | nt
COC(=O)N/N=C/c1cc(N=Nc2ccccc2Cl)ccc1O | -24% | ? | -20% | ? | 33%
COc1ccc(OCC(=O)NNC(=O)C(=O)N2CCCC2)cc1 | 20µM* | ? | 11% | -4% | 34%
CN(C)CCCN1c2ccccc2Sc2ccc3ccccc3c21 | nt | nt | nt | -33% | 7%
Cc1onc(-c2ccccc2)c1C(=O)Nc1nnc(CC(C)C)s1 | -2% | 4% | nt | -12% | 33%
CCCCC(=O)NC(c1ccc(N(CC)CC)cc1)c1ccc2cccnc2c1O (stereo not drawn) | -10% | 45µM* | ? | ? | 20%
CCOC(=O)C1(Cc2ccccc2C(F)(F)F)CCN(C(C)CCn2cccn2)CC1 (stereo not drawn) | nt | 45µM* | ? | -17% | 28%
CC(=O)N1CCc2cc(Br)cc(S(=O)(=O)N3CCC(C(=O)Nc4ccc(C(C)C)cc4)CC3)c21 | 10%[59 µM] | 28% | nt | -9% | 56%
CCOc1ccccc1NC(=O)c1cnn2c(C(F)F)cc(-c3ccccc3)nc12 | -36%[59 µM] | -26% | nt | ? | 7%
CN(C)CCOc1ccc(-c2c(-c3ccsc3)sc3ccccc23)cc1 | nt | nt | -23% | 50µM* | -37%
c1ccc(CCCN2CCOCC2)cc1 | 50µM* | ? | 1% | 20µM* | ?
CCN(CC)CCn1c(NCc2ccc3c(c2)OCO3)nc2ccccc21 | ? | -4% | -14% | -25% | 29%
COc1cc(NC(=O)CC(c2ccc(C)cc2)N2Cc3ccccc3C2=O)cc(OC)c1 (stereo not drawn) | ? | -23% | nt | -8% | 44%
CC(=O)NN1C(=O)/C(=C/c2ccc(C(C)C)cc2)SC1=S | -21%[59 µM] | 45µM* | -15% | -35% | ?
CC1=C(C(=O)Nc2cccc(F)c2)C2(CCCCCC2)OC1=O | 12%[59 µM] | -1% | nt | -18% | 13%
COc1cccc(-c2cc(C(=O)Nc3cc(Cl)ccc3O)on2)c1 | 13µM* | ? | nt | ? | -1%
CN(C)c1ccc(/C=C(/NC(=O)c2ccccc2)C(=O)N2CCCC2)cc1 | 10µM* | -17% | nt | -6% | 14%
CCOC(=O)C1CCCN(C(=O)c2cc(Cl)ccc2Cl)C1 (stereo not drawn) | 45µM* | -3% | 7% | -11% | 21%
